A selection: hits, their analogues and other compounds. The true share with any hit is near 27%.
Cav3 T inh: Cav3.2 calcium influx blockers – cell-based, Fluo-4 calcium fluorescence, FDSS, MLSMR library, primary screen; AID 449739, 2010; B-score at 10 µM; Cav3.2-expressing cells; hits give low values; actives 4% (n = 100,000); Voltage-dependent T-type calcium channel subunit alpha-1H (Homo sapiens), O95180;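 active = single-dose well whose peak fluorescence ratio is a statistical outlier from its plate by either plate-standardised score or position-corrected B-score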
CYP2C9 activ: human CYP2C9 activators, primary screen, biochemical, luminescence | Cytochrome P450 2C9 (Homo sapiens), P11712 | recombinant CYP2C9, luciferin-H conversion; hits give high values; factor 1 = untreated enzyme, 0 = blocked | activation factor at 5 µM | actives 1.4% (n = 96,000) | AID 1024, 2008;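 active = activation factor of 2 or more for CYP2C9 at a 5 µM dose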;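 note: 0 = sulfaphenazole-blocked wells and 1 = vehicle-only wells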
CYP2C19 act: human CYP2C19 activators, primary screen, biochemical, luminescence | 96,000 tested, under 10 active | activation factor at 5 µM | AID 1025, 2008 | recombinant CYP2C19, luciferin-H EGE luminescence; hits give high values; 0 = fully inhibited enzyme, 1 = untreated enzyme | Cytochrome P450 2C19 (Homo sapiens), P33261;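 active = activation factor of at least 2 at 5 µM in the primary screen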;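 note: 0 = wells with 2.5 mM tranylcypromine and 1 = vehicle-only wells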
Target sequence (P33261 whole entry, looked up): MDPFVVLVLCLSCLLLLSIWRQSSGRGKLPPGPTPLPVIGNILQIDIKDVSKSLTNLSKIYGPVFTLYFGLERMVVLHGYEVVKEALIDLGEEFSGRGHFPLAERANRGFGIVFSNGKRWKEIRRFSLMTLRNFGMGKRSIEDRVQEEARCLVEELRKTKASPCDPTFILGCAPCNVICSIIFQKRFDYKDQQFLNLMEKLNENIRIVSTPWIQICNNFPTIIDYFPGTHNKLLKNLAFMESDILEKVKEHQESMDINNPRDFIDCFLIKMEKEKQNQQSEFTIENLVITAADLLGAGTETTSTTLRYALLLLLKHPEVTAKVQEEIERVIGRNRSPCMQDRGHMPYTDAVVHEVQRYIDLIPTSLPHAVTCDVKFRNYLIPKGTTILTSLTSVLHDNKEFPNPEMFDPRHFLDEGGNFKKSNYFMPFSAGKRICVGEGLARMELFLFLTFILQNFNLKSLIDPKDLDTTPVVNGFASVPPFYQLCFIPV
CYP2C9 inhib: blockers of cytochrome P450 2C9 activity – biochemical, luminescence, ADME assay, primary screen; P11712; AID 777, 2007; CYP2C9 Supersomes, luciferin-H conversion; actives 20% (n = 96,000); inhibition, % at 5 µM;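 active = blocking of liver enzyme CYP2C9 beyond about 50% at 5 µM, limit read from the data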
CYP2C19 inhib: blockers of cytochrome P450 2C19 activity – biochemical, luminescence, ADME assay, primary screen; P33261; CYP2C19 Supersomes, luciferin-H EGE luminescence, 30 min; inhibition, % at 5 µM; actives 21% (n = 96,000); AID 778, 2007;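 active = CYP2C19 inhibition above a set limit at 5 µM in the primary screen, cut at about 50% in these data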;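 note: plate controls were negative control wells for no effect and 2.5 mM tranylcypromine positive control for full effect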
* = called active by the depositor; . = not tested or not shown.

SMILES	Cav3 T inh	CYP2C9 activ	CYP2C19 act	CYP2C9 inhib	CYP2C19 inhib
O=C(C1CCCN1C(=O)c1cccs1)N1CCc2ccccc21 (stereo not drawn)	0.3	0.8	0.5	18	54*
CC(=O)NC1CC2CCCC(C1)N2S(=O)(=O)c1cccc(F)c1 (stereo not drawn)	0.24	1.3	0.5	-28	47
COc1cc(NS(=O)(=O)c2ccc(NC(=O)CSC3=NCCS3)cc2)nc(OC)n1	.	0.7	0.9	32	6
COc1ccccc1-c1cc(C(F)(F)F)n2ncc(S(=O)(=O)c3ccccc3)c2n1	-2.1	0	0.6	97*	38
CCSc1nc(N2CCCCC2)c2c(c1C#N)CCCC2	-0.056	0.1	0.3	93*	69*
N#CCSc1nc2c(c(=O)n1Cc1ccco1)C1(CCCC1)Cc1ccccc1-2	-6.2*	0.5	1	50	0
Cc1cc(NC(=O)C2C3C(=O)N(Cc4ccc(Cl)cc4)C(C(=O)NC4CCCCC4)C34C=CC2(C)O4)no1 (stereo not drawn)	.	1.2	1	-24	2
COc1ccc(CCn2nnnc2C(CC(C)C)N2CCN(c3ncccn3)CC2)cc1OC (stereo not drawn)	.	0.2	0.7	76*	34
CC1CCCN(C(=O)COC(=O)c2ccc[nH]c2=O)C1 (stereo not drawn)	0.33	1	0.9	0	8
CCOC(=O)C1=C(CC)OC(N)=C(C#N)C1c1cc(OC)ccc1OC (stereo not drawn)	-0.014	0	0.2	98*	82*
Fc1ccc(CNc2ccc(CNc3ncn[nH]3)cc2)cc1	-0.017	0.7	0.4	33	64*
O=C(Cn1nnc2c(cnn2-c2ccccc2)c1=O)N1CCN(c2ccccc2F)CC1	-0.0021	1	1.2	2	-17
Cc1[nH]c2ccccc2c1CCC(N)=O	-1	3.1*	0.5	-211	53*
Cn1c(=O)c2c(=O)cc(NNC(=O)C(C)(C)C)[nH]c2n(C)c1=O	0.97	0.6	1	37	1
CC(C)C(=O)NC(NCC1CCCO1)C(Cl)(Cl)Cl (stereo not drawn)	0.83	0.9	0.7	13	32
COc1ccc(NC(=O)c2cc(F)cc(F)c2)cc1Cl	-1.5	1	1	3	4
COc1ccc(OC(=O)Nc2ccccc2)cc1	-0.27	0.3	0.2	67*	78*
O=C(Nc1cccc(-c2cnc3ccccc3n2)c1)c1ccccc1	1	0.6	0.9	45	10
CC1(C)CC(=O)CC(C2(O)C(=O)N(Cc3ccccc3)c3ccccc32)O1 (stereo not drawn)	0.98	1	0.8	1	17
CCn1c(C)nc2cc(-c3nc4n(n3)Cc3ccccc3-4)ccc21	0.73	0.6	0.2	36	84*
CC1CCN(c2c([N+](=O)[O-])nn(-c3ccc4c(c3)OCCO4)[n+]2[O-])CC1	-1.5	0.6	0.8	39	19
CCCOc1cccc(NC(=O)c2cc(C)oc2C)c1	-2.2	0.9	0.8	9	16
CCc1noc(N)c1C(=O)Nc1ccc(F)c(Cl)c1	0.98	0.9	0.8	14	22
CN1CCN(C(=O)C2(NC(=O)Nc3cccc(F)c3)CCCCC2)CC1	-0.14	0.7	0.5	35	47
Cc1cc(C)c(NC(=O)c2cc3c(nc4sccn43)s2)c(C)c1	-0.35	0.6	0.6	35	37
SMILES	Cav3 T inh	CYP2C9 activ	CYP2C19 act	CYP2C9 inhib	CYP2C19 inhib
O=C(NCc1ccco1)c1nn(-c2ccccc2)c(=O)c2ccccc12	-0.28	0.6	0.9	42	7
COc1cc(NC(=O)C2CCC(CNc3c(N4CCCCC4)c(=O)c3=O)CC2)cc(OC)c1 (stereo not drawn)	0.79	0.4	0.4	62*	58*
O=C(N/C(=C\c1ccc(Br)cc1)c1nc2ccccc2[nH]1)c1ccco1	0.41	0.9	0.6	14	43
COc1ccc(C2/C=C\CN(C(=O)C3CCCC3)CC(=O)N2Cc2ccc(F)cc2)cc1 (stereo not drawn)	-0.01	.	.	.	.
Cn1c(C(=O)N2CCOCC2)cnc1Sc1ncc(C(F)(F)F)cc1Cl	0.39	0.8	0.9	21	8
Cn1c(=O)cc(SCC(=O)NCc2cccnc2)c2ccccc21	-0.37	.	.	.	.
COc1ccc(OC)c(-c2csc3nnc(SCC(=O)Nc4ccc(NC(C)=O)cc4)n23)c1	0.48	0.5	0.8	53*	24
COc1ccc(-c2noc(CN(C)S(=O)(=O)c3ccccc3)n2)cc1OC	0.068	.	.	.	.
Cc1ccccc1N(C(=O)c1cccs1)c1nc2ccccc2s1	.	0.1	0.5	88*	49
Cc1ccc(OCc2nnc(SCC(=O)N3CCc4ccccc43)n2C)cc1	0.24	.	.	.	.
CCC(=O)Nc1cccc(-c2cn3ccsc3n2)c1	0.63	1.5	1	-52	-1
COc1cc2c(cc1NCc1ccccn1)oc1ccccc12	-0.24	.	.	.	.
CCc1c(C)nc(N)n2c(SCC(=O)N3CCN(c4ccccc4OC)CC3)nnc12	.	0.8	0.7	20	32
Cc1ccc(NC(=O)C2C(c3ccccc3)C2(Cl)Cl)c(C)c1 (stereo not drawn)	-0.038	0.5	0	52*	97*
CCOc1ccccc1NC(=O)N1CCC(NC(=O)c2cccc(C)c2)CC1	-0.24	2.6*	0.6	-164	37
Cc1ccccc1Nc1c([N+](=O)[O-])ccc2c1=NC1(CCCCC1)N=2	-1.1	0.9	0.8	12	16
C=CCNC(=O)c1ccc(Sc2ccccc2)c([N+](=O)[O-])c1	.	0.3	0.2	70*	76*
Cc1csc2nc(=O)c3ccccc3n12	-0.48	1	1	2	2
COc1ccc(C(CC(=O)N2CCCC(C)C2)c2c(OC)cc(OC)c3ccc(=O)oc23)cc1 (stereo not drawn)	0.0059	.	.	.	.
CCCc1cc(NCC2CCCO2)n2c(nc3ccccc32)c1C#N (stereo not drawn)	2.3	0.4	1	60*	2
CCC1CCCCN1c1nc(-c2ccncc2)nc2ccccc12 (stereo not drawn)	-2.1	0	0	100*	99*
Cc1ccccc1-n1c(=O)cc(N2CCN(C(=O)c3ccco3)CC2)[nH]c1=O	0.57	.	.	.	.
C(=C/c1ccnc2nc(SC/C=C/c3ccccc3)nn12)/c1ccccc1	-0.36	0.2	0.7	79*	28
CC1CCCCN1C(=O)CSc1nc2ccccc2n1CC(=O)N1CCc2ccccc21 (stereo not drawn)	0.019	0	0.2	99*	82*
CCCCCNc1nc2ccccc2nc1NS(=O)(=O)c1cccs1	-3	0.3	1	68*	4
SMILES	Cav3 T inh	CYP2C9 activ	CYP2C19 act	CYP2C9 inhib	CYP2C19 inhib
CC(c1ccco1)N(C(=O)C12CC3(C)CC(C)(CC(C)(C3)C1)C2)c1ccccn1 (stereo not drawn)	-0.44	1	0.9	1	12
CC(C)NC(=S)N/N=C1\CCCCC1C1CCCCC1 (stereo not drawn)	.	0.2	0.4	80*	63*
COc1ccc(C2=Nn3c(nnc3-c3ccco3)SC2)cc1OC	0.85	0.4	0.6	57*	37
O=C(CCCCCCC(=O)Nc1ccccc1)NO	0.13	.	.	.	.
CCOc1ccccc1N1CCN(C(=O)C(Sc2ccccc2)c2ccccc2)CC1 (stereo not drawn)	-1.8	0.6	0.5	42	51*
CCOC(=O)CSC1=C(C#N)C(c2sccc2C)C(C(C)=O)=C(C)N1 (stereo not drawn)	-1.3	0.3	0.3	73*	65*
Cc1ccc(N2CC(C(=O)N3CCN(c4ccccc4)CC3)CC2=O)cc1 (stereo not drawn)	0.83	1	1	-3	5

Source: PubChem BioAssay
